The text below walks through data of PubChem BioAssay (Tox21).

Inconclusive results are not listed. Unmarked numbers belong to inactive results. Activity calls are given as the source filed them. Calls come from the whole dose curve.
% is set by controls: 0 for no effect and ±100 for the full control effect; potency is the fitted concentration of half-maximal effect.

Sequence of 5-hydroxytryptamine receptor 2A (Homo sapiens) (P28223 whole entry, looked up): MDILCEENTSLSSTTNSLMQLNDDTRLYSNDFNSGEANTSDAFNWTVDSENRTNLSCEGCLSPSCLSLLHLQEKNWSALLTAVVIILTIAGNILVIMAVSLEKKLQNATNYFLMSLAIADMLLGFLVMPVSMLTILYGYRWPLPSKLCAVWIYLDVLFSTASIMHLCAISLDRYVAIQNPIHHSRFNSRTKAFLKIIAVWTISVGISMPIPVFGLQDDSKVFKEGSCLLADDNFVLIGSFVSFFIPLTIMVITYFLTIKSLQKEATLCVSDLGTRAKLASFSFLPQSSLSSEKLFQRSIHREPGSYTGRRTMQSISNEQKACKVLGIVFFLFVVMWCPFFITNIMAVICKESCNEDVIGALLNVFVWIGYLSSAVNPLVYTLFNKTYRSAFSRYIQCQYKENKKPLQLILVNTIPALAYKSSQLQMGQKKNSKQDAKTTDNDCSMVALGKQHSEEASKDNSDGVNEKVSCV

This assay has as its target 5-hydroxytryptamine receptor 2A (Homo sapiens) (UniProt P28223). Kind of assay: 5-hydroxytryptamine receptor 2A (HTR2A) small molecule antagonists, cell-based qHTS assay (AID 1963586). Note: nearly all actives have a fitted effect of over 45% in size. The settings on record: HTR2A-CHO cells, DOI-induced calcium flux, fluorescence; series mostly up to 61.5 µM; activity, negative = inhibition: at the top concentration. From the text: National Center for Advancing Translational Sciences [NCATS]
Division of Preclinical Innovation [DPI]
U.S. Environmental Protection Agency [EPA]
National Institutes of Environmental Health Sciences [NIEHS]
National Toxicology Program [NTP]
U.S. Food and Drug Administration [FDA]
The HTR2A receptor is a subtype of the 5-HT2 receptor that belongs to the serotonin receptor family and is a G protein-coupled receptor (GPCR). The HTR2A-CHO cell line stably expressing human 5-hydroxytryptamine receptor 2A (HTR2A) can be used for screening antagonists of interactions between 5-HT2 and its ligands. The HTR2A-CHO calcium flux assay is a homogeneous fluorescence-based assay for detecting the intracellular calcium level using FDSS kinetic plate reader system.
Tox21 Assay Protocol Summary:
HTR2A-CHO cells were dispensed at 2000 cells/3uL/well in 1536-well black-clear bottom plates using a Multidrop Dispenser. After the assay plates were incubated at a 37 C/5% CO2 incubator for 18 h, 3 uL of Dye Loading Buffer was transferred to the assay plate by a Flying Reagent Dispenser. The assay plates were incubated at 37 C for 1h. For antagonist mode, 23 nL of compounds dissolved in DMSO, positive controls or DMSO only was transferred to the assay plate by a pin tool. After 5 min incubation at room temperature, 1.5 uL of 4-Iodo-2,5-dimethoxy-alpha-methylbenzeneethanamine hydrochloride (DOI) at 4nM was added to each well. The fluorescence intensity in the plates was measured using FDSS 7000EX kinetic plate reader for 3 min at 1 sec intervals.
With `O=C(NCC1CCCCN1)c1cc(OCC(F)(F)F)ccc1OCC(F)(F)F` (stereo not given), the Potency result is “inactive”.

For `CCCN1C=CN(C)C1`, the Potency result was “inactive”.

On to `COc1ccc2c(c1)CCCC2=O`, for which the “activity, negative = inhibition” value was -21.1% [at 28.5 µM].

As to `C[C@H]1C[C@@H](O)CC(C)(C)C1`, the “activity, negative = inhibition” value is 1.33%.

In the case of `CC(C)(C)c1ccc(O)c(O)c1`, the Potency entry was “inactive”.

For the molecule `CC1=C(O)C(=O)C(C)O1` (stereo not given), the “activity, negative = inhibition” value was 48.7%.

Turning to `COc1cc(CCC(C)=O)ccc1O`, the Potency was 3.75 µM (active).

On to `C=COCCOCCOCCOC=C`, for which the “activity, negative = inhibition” value is 4.56%.

For the molecule `CC(C)(C)C(=O)OCOP(=O)(COCCn1cnc2c(N)ncnc21)OCOC(=O)C(C)(C)C`, the “activity, negative = inhibition” value is -18.9% [at 28.5 µM].

For `O=C(NCN1CCOCC1)c1cnccn1`, the “activity, negative = inhibition” value was -18% [at 28.5 µM].

In the case of `O=S(=O)(O)c1cc(O)c(O)c(S(=O)(=O)O)c1`, the “activity, negative = inhibition” value is 6%.

`NC(=O)c1ccc(N)cc1`: the “activity, negative = inhibition” value is -5.9%.

As for `O=Cc1ccc(Cl)cc1`, the “activity, negative = inhibition” value was -25.1%.

Consider `O=c1cc(CO)occ1O`, for which the “activity, negative = inhibition” value is 0.192% [at 28.5 µM].

In the case of `CC(=O)OCC(=O)[C@@]1(O)CC[C@H]2[C@@H]3CCC4=CC(=O)C=C[C@]4(C)[C@H]3[C@@H](O)C[C@@]21C`, the “activity, negative = inhibition” value is 1.45% [at 28.5 µM].

In the case of `CCCCCCCCCCCCCCCC`, the “activity, negative = inhibition” value was 16.4%.

Regarding `CC(C)C(=O)OC(=O)C(C)C`, the “activity, negative = inhibition” value is -3.93%.

In the case of `C/C=C/C(=O)O`, the Potency result was “inactive”.

Turning to `CC(=O)OC1CC(C)OC(C)O1` (stereo not given), the “activity, negative = inhibition” value was 2.18%.

In the case of `O=C(O)c1cc(=O)[nH]c(=O)[nH]1`, the Potency result was “inactive”.

Regarding `CCCCCCS`, the “activity, negative = inhibition” value was -14.2%.

For the molecule `CC(C)CCOC(=O)c1ccccc1`, the “activity, negative = inhibition” value is 2.78%.

Regarding `CCOC(=O)O[C@]1(C(=O)OCCl)CC[C@H]2[C@@H]3CCC4=CC(=O)C=C[C@]4(C)[C@H]3[C@@H](O)C[C@@]21C`, the “activity, negative = inhibition” value is -7.76% [at 28.5 µM].

With `N#CC1(O)CCCCC1`, the “activity, negative = inhibition” value was -23%.

As to `CC1CCCC(=O)C1=O` (stereo not given), the “activity, negative = inhibition” value was 3.41%.

Regarding `CC(C)CCCO`, the “activity, negative = inhibition” value is 17.9%.

Regarding `O=C1CCCCC1`, the “activity, negative = inhibition” value is 29.3%.

In the case of `CCC/C=C/C=O`, the Potency entry is “inactive”.

With `C[C@@H](O)[C@H]1C(=O)N2C(C(=O)O)=C([C@H]3CCCO3)S[C@H]12`, the “activity, negative = inhibition” value was -11.2% [at 28.5 µM].

Regarding `Cc1cccc2cccnc12`, the “activity, negative = inhibition” value was 103%.

Turning to `CCCCOCCOCCOC(=O)CCCCC(=O)OCCOCCOCCCC`, the Potency entry is “inactive”.

Take `CCN(C=O)CC`: the “activity, negative = inhibition” value is 9.7%.

For the molecule `COc1cc(N)c(Cl)cc1C(=O)NC1CCN(Cc2ccccc2)CC1`, the Potency is 1.83 µM (active).

With `Cc1ccccc1OCC1CO1` (stereo not given), the “activity, negative = inhibition” value was 85.6%.

Turning to `CC(C)Nc1ccccc1`, the “activity, negative = inhibition” value was -12.5%.

Consider `Cc1cnccn1`, for which the “activity, negative = inhibition” value was -19.6%.

For the molecule `CC(C)(C)c1nnc(NS(=O)(=O)c2ccc(N)cc2)s1`, the Potency was 7.29 µM (active).

As for `O=C1CCN(c2ccccc2)N1`, the “activity, negative = inhibition” value was -7.82%.

Take `C=CC(=O)OCCN(CC)CC`: the “activity, negative = inhibition” value is 0.882%.

Regarding `O=C(O)c1ccccc1C(c1ccc(O)cc1)c1ccc(O)cc1`, the Potency entry is “inactive”.
